# Where a name gives a salt, the structure may show the parent alone.
# Key:
# Conditions in all cases: incubation time: 27 h, anaerobic, 37 °C;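 for the amine columns active = adjusted P below 0.05 in both replicates with a change the same way and a mean fold change under 0.8 or over 1.25; inactive = the rest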
# [1] = system: Clostridium sporogenes DSM 1664; assay: growth (OD595) fold change vs plate DMSO controls (fold change (ratio)); higher = more growth
# Summary of the method: (§1)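 The 96-well mGAM cultures had been kept anaerobic for 27 h at 37 °C before being shaken and read at 595 nm. Blank subtraction, compound background correction with 20 µM compound solutions in water, and a calibration factor of 5 turned the readings into OD. Growth is given as the fold change versus the median of plate DMSO controls. Fold changes above 1.5 were set to NA, and the values are means of 2 biological replicates.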
# Escherichia coli IAI1 [2] = assay: as above
# Summary of the method: as §1
# [3] = system: Klebsiella aerogenes DSM 30053; assay: as above
# Summary of the method: as §1
# [4] = system: Ruminococcus gnavus DSM 108212; assay: as above
# Summary of the method: as §1
# [5] = system: Klebsiella aerogenes DSM 30053; assay: fold change of Histamine concentration vs plate DMSO controls (fold change (ratio)); higher = more amine produced, active = hit call of the paper (significant change in both replicates, either direction)
# Summary of the method: (§2)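 Extracts of whole anaerobic mGAM cultures were analysed for amines by LC–triple-quadrupole MS with dynamic MRM and external calibration curves, with drift corrected within batch. Four gut strains were grown at 37 °C for 27 h in 80 µL wells with compounds at 20 µM final, sweeteners at 50 µM final. Each value expresses fold change over plate DMSO controls. The average of 2 biological replicates is shown.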
# [6] = system: Clostridium sporogenes DSM 1664; assay: fold change of Tryptamine concentration vs plate DMSO controls (fold change (ratio)); higher = more amine produced, active = hit call of the paper (significant change in both replicates, either direction)
# Summary of the method: as §2
# [7] = system: Ruminococcus gnavus DSM 108212; assay: as above
# Summary of the method: as §2
# Escherichia coli IAI1 [8] = assay: fold change of Putrescine concentration vs plate DMSO controls (fold change (ratio)); higher = more amine produced, active = hit call of the paper (significant change in both replicates, either direction)
# Summary of the method: as §2
# [9] = system: Klebsiella aerogenes DSM 30053; assay: as above
# Summary of the method: as §2
# Escherichia coli IAI1 [10] = assay: fold change of Cadaverine concentration vs plate DMSO controls (fold change (ratio)); higher = more amine produced, active = hit call of the paper (significant change in both replicates, either direction)
# Summary of the method: as §2
# [11] = system: Klebsiella aerogenes DSM 30053; assay: as above
# Summary of the method: as §2
# [12] = system: Ruminococcus gnavus DSM 108212; assay: fold change of 2-Phenylethylamine concentration vs plate DMSO controls (fold change (ratio)); higher = more amine produced, active = hit call of the paper (significant change in both replicates, either direction)
# Summary of the method: as §2
Structure (SMILES),growth [1],growth (Escherichia coli IAI1 [2]),growth [3],growth [4],fold change of Histamine concentration [5],fold change of Tryptamine concentration [6],fold change of Tryptamine concentration [7],fold change of Putrescine concentration (Escherichia coli IAI1 [8]),fold change of Putrescine concentration [9],fold change of Cadaverine concentration (Escherichia coli IAI1 [10]),fold change of Cadaverine concentration [11],fold change of 2-Phenylethylamine concentration [12]
Cc1ncc([N+](=O)[O-])n1CCO [Metronidazole] (20 µM),0.00188,1.04,1.02,0.0847,0.975 (inactive),0.011 (active),0.0917 (active),0.94 (inactive),1.05 (inactive),0.997 (inactive),1.1 (inactive),0.0796 (active)
OC(Cn1cncn1)(Cn1cncn1)c1ccc(F)cc1F [Fluconazole] (20 µM),0.908,0.984,1.01,1.04,0.956 (inactive),1.05 (inactive),1.01 (inactive),0.989 (inactive),1.01 (inactive),1.01 (inactive),1.02 (inactive),0.959 (inactive)
OC[C@@H](O)[C@@H](O)[C@H](O)[C@@H](O)CO [Sorbitol] (50 µM),1.06,0.929,0.967,1.1,1.03 (inactive),0.988 (inactive),0.966 (inactive),0.923 (inactive),0.869 (inactive),1.1 (inactive),1.06 (inactive),0.959 (inactive)
CCCCC(O)c1ccccc1 (centres undefined) [Fenipentol] (20 µM),0.995,1.05,1.03,0.948,0.969 (inactive),0.989 (inactive),1.01 (inactive),1.01 (inactive),0.987 (inactive),1.03 (inactive),1.01 (inactive),1.04 (inactive)
CCOC(=O)[C@@](C)(N)Cc1ccc(O)c(O)c1 [Methyldopate hydrochloride] (20 µM),0.926,1.05,1.03,1.14,0.963 (inactive),1.04 (inactive),1.09 (inactive),1.22 (inactive),0.975 (inactive),0.898 (inactive),1.02 (inactive),1.07 (inactive)
OCCOCCN1CCN(C(c2ccccc2)c2ccc(Cl)cc2)CC1 (centres undefined) [Hydroxyzine dihydrochloride] (20 µM),1.07,1.01,1.05,0.906,0.909 (inactive),1.01 (inactive),1.02 (inactive),0.98 (inactive),0.966 (inactive),0.968 (inactive),1.02 (inactive),1.06 (inactive)
OCC1(O)OC[C@@H](O)[C@@H](O)[C@H]1O (some centres undefined) [Psicose] (50 µM),1.08,1.01,1.03,1.03,1.03 (inactive),0.991 (inactive),0.992 (inactive),1.04 (inactive),1.04 (inactive),0.967 (inactive),1.01 (inactive),0.942 (inactive)
CCc1c(C)[nH]c2c1C(=O)C(CN1CCOCC1)CC2 (centres undefined) [Molindone hydrochloride] (20 µM),0.781,1.07,1,1.1,1.02 (inactive),1.02 (inactive),1.07 (inactive),1.03 (inactive),0.987 (inactive),0.906 (inactive),1.01 (inactive),1.08 (inactive)
C=C1[C@H](CO)[C@@H](O)C[C@@H]1n1cnc2c(=O)[nH]c(N)nc21 [Entecavir] (20 µM),0.907,0.934,1.04,1.04,0.969 (inactive),0.982 (inactive),0.999 (inactive),0.972 (inactive),1 (inactive),1.04 (inactive),0.985 (inactive),0.98 (inactive)
O=P(O)(O)C(Cl)(Cl)P(=O)(O)O [Clodronate disodium] (20 µM),0.99,1.03,1.02,1.09,1.02 (inactive),0.973 (inactive),0.999 (inactive),1.02 (inactive),1.02 (inactive),1.03 (inactive),1 (inactive),0.981 (inactive)
O=C(C1CCCCC1)N1CC(=O)N2CCc3ccccc3C2C1 (centres undefined) [Praziquantel] (20 µM),1.01,0.975,0.99,0.82,1.06 (inactive),0.989 (inactive),1.03 (inactive),0.947 (inactive),1.02 (inactive),1.02 (inactive),0.978 (inactive),0.992 (inactive)
O=C(O)c1ccccc1Nc1cccc(C(F)(F)F)c1 [Flufenamic acid] (20 µM),1.16,0.983,1.07,0.538,0.993 (inactive),0.918 (inactive),0.989 (inactive),1.03 (inactive),1.02 (inactive),1.03 (inactive),1.02 (inactive),0.981 (inactive)
C1N2CN3CN1CN(C2)C3 [Methenamine] (20 µM),0.885,0.986,1.02,1.16,0.978 (inactive),1.05 (inactive),1.04 (inactive),1.01 (inactive),0.982 (inactive),1 (inactive),0.993 (inactive),1.03 (inactive)
OCCN1CCN(CCCN2c3ccccc3Sc3ccc(C(F)(F)F)cc32)CC1 [Fluphenazine dihydrochloride] (20 µM),1.03,1.13,1.05,0.85,0.925 (inactive),1.22 (inactive),0.878 (inactive),1.09 (inactive),0.982 (inactive),1.11 (inactive),1.03 (inactive),0.869 (inactive)
Cc1cn(-c2cc(NC(=O)c3ccc(C)c(Nc4nccc(-c5cccnc5)n4)c3)cc(C(F)(F)F)c2)cn1 [Nilotinib] (20 µM),0.888,1.07,1.11,1.02,0.924 (inactive),1.06 (inactive),0.879 (inactive),1 (inactive),1.01 (inactive),0.967 (inactive),1.01 (inactive),0.897 (inactive)
"CC(C)NC[C@H](O)COc1ccc(CC(N)=O)cc1 [(S,-) Atenolol] (20 µM)",0,0.913,1.01,0.825,1.04 (inactive),0.0316 (active),0.944 (inactive),0.847 (inactive),1.03 (inactive),0.954 (inactive),1.02 (inactive),0.909 (inactive)
CN(C)CCCN1c2ccccc2Sc2ccc(Cl)cc21 [Chlorpromazine hydrochloride] (20 µM),0.986,1.21,1.03,1.29,0.88 (inactive),1.06 (inactive),0.908 (inactive),1.14 (inactive),0.959 (inactive),0.934 (inactive),1.01 (inactive),0.935 (inactive)
Fc1ccc([C@@H]2CCNC[C@H]2COc2ccc3c(c2)OCO3)cc1 [Paroxetine hydrochloride] (20 µM),1.01,1.06,0.971,0.929,1.05 (inactive),0.925 (inactive),0.833 (inactive),0.692 (inactive),0.991 (inactive),1.69 (active),0.991 (inactive),0.885 (inactive)
CCN(CC)CCOC(=O)C(Cc1cccc2ccccc12)CC1CCCO1 (centres undefined) [Nafronyl oxalate] (20 µM),0.946,1.01,0.993,1,0.982 (inactive),0.969 (inactive),1.01 (inactive),1.01 (inactive),1 (inactive),1.03 (inactive),0.996 (inactive),1.01 (inactive)
COc1cc(C(=O)N2CCOCC2)cc(OC)c1OC [Trimetozine] (20 µM),0.932,0.972,0.986,1.05,0.989 (inactive),1.05 (inactive),1.04 (inactive),1.12 (inactive),0.998 (inactive),0.99 (inactive),1 (inactive),1.04 (inactive)
CNc1ncnc2c1ncn2[C@@H]1O[C@H](CO)[C@@H](O)[C@H]1O [N6-methyladenosine] (20 µM),1.05,0.994,1.02,0.955,1.03 (inactive),1.03 (inactive),1.04 (inactive),1 (inactive),0.992 (inactive),0.987 (inactive),1 (inactive),1.01 (inactive)
CN(C)CCOC(=O)C(c1ccccc1)C1(O)CCCC1 (centres undefined) [Cyclopentolate hydrochloride] (20 µM),0.823,1.04,1.04,0.93,0.982 (inactive),1.01 (inactive),1.02 (inactive),1.04 (inactive),0.987 (inactive),0.977 (inactive),0.99 (inactive),1.05 (inactive)
